# Results reported in PubChem BioAssay (Tox21).
# Records with an inconclusive call do not appear. A number with no mark means an inactive call. The source made the active and inactive calls. Calls come from the whole dose curve; as a rule, active = well fitted cell-killing curve with a large enough effect in the repeat runs (not every such curve was filed as active); inconclusive = weak or mixed curves, or effect the other way; inactive = no such curve, though single readings can be large or run the other way.
# Experiment: qHTS assay to identify small molecule antagonists of the estrogen related receptor signaling pathway with the pleiotropic PPARgamma coactivator (PGC) from Tox21 10K library - cell viability counter screen (AID 1224840); note: nearly all actives have a fitted effect of over 40% in size
# Details: PGC/ERR reporter cells viability, CellTiter-Fluor, 17.5 h; series mostly up to 92.4 µM; viability change, negative = cytotoxic: at the top concentration
# Excerpt: National Center for Advancing Translational Sciences [NCATS]
# NIH Chemical Genomics Center [NCGC]
# U.S. Environmental Protection Agency [EPA]
# National Institutes of Environmental Health Sciences [NIEHS]
# National Toxicology Program [NTP]
# U.S. Food and Drug Administration [FDA]
# Estrogen related receptors (ERRs), the first orphan nuclear receptors discovered, play an important role in the control of cellular energy metabolism. ERRs are required for high-energy production in response to the environmental challenges. The pleiotropic PPARgamma coactivator (PGC) is a major partner of ERR and a key regulator in energy homeostasis. Together they have been implicated in the etiology of metabolic disorders such as Type 2 diabetes and metabolic syndrome. ERR-alpha was also identified as an adverse marker for breast cancer progression; ERR-alpha-positive tumors have a poor prognosis. To screen and to identify environmental compounds that perturb the ERR and PGC/ERR signaling pathways could provide valuable information for potential therapeutic or preventive measures in the treatment of metabolic disease. To differentiate true PGC/ERR antagonists or agonist from cytotoxic substances, the assay is multiplexed with cell viability assay.
# Tox21 Assay Protocol Summary:
# The PGC/ERR cells were dispensed at 2,000 cells/5 ul/well in 1536-well white plates using a Multidrop dispenser. After the assay plates were incubated at a 37 C/5% CO2 incubator for 6 hours, 23 nL of compounds dissolved in DMSO, positive and negative controls or DMSO only was transferred to the assay plate by a pin tool. The plates were incubated at 37 C for 17.5 hours. 1 ul/well of CellTiter-Fluor reagent was added into the assay plates using a Flying Reagent Dispenser. After 30-minute incubation at 37 C/5% CO2, the fluorescence intensity in the plates was measured using a ViewLux plate reader.
# % is set by controls: 0 for no effect and ±100 for the full control effect; potency is the fitted concentration of half-maximal effect.
Compound,"viability change, negative = cytotoxic",Potency
N#C[C@@H]1C[C@@H]2C[C@@H]2N1C(=O)[C@@H](N)C12CC3CC(CC(O)(C3)C1)C2,14.4% [at 42.5 µM],–
COc1ccc([C@@H]2Sc3ccccc3NC(=O)[C@@H]2O)cc1,-24.5% [at 42.5 µM],–
Cc1ccc(S(=O)(=O)NC2CCCCC2)cc1,-11.9%,–
CO/N=C1\CN(c2nc3c(cc2F)c(=O)c(C(=O)O)cn3C2CC2)CC1CN (stereo not given),-4.81% [at 42.5 µM],–
O=[N+]([O-])c1cccc(S(=O)(=O)NCCNS(=O)(=O)c2cccc([N+](=O)[O-])c2)c1,-2.88% [at 42.5 µM],–
CC(=O)N(c1onc(C)c1C)S(=O)(=O)c1ccc(N)cc1,18.5% [at 42.5 µM],–
CC(=N\O)/C(C)=N/O,-9.01%,–
O=C1OCCN1/N=C/c1ccc([N+](=O)[O-])o1,-1.14% [at 42.5 µM],–
CC1(C)O[C@@H]2C[C@H]3[C@@H]4CCC5=CC(=O)C=C[C@]5(C)[C@H]4[C@@H](O)C[C@]3(C)[C@]2(C(=O)CO)O1,12.2% [at 42.5 µM],–
CSc1ccc(Oc2ccc(S(N)(=O)=O)cc2CN(C)C)cc1C,-23.2%,–
OC(CCCN1CCCCC1)(c1ccccc1)c1ccccc1,-2.67% [at 42.5 µM],–
O=S(=O)(c1ccccc1)c1ccc(Cl)cc1,-1.09%,–
CC(C)(C)CC(C)(C)c1ccc(OCCO)cc1,–,54.2 µM (active)
CNC(=S)NC,-20.5%,–
C=CCOC(=O)/C=C\C(=O)OCC=C,0.803%,–
CCCCCCCCCCCCCCC[C@H](O)[C@@H](N)CO,7.38% [at 42.5 µM],–
CO[C@H]1C=CO[C@@]2(C)Oc3c(C)c(O)c4c(O)c(c5c(c4c3C2=O)=NC2(CCN(CC(C)C)CC2)N=5)NC(=O)/C(C)=C\C=C/[C@H](C)[C@H](O)[C@@H](C)[C@@H](O)[C@@H](C)[C@H](OC(C)=O)[C@@H]1C,–,53.3 µM (active)
COC(=O)Nc1nc2ccc(C(=O)c3cccs3)cc2[nH]1,-21.3% [at 42.5 µM],–
CCOC(=O)OCC,3.32%,–
COC(=O)CC(=O)C(C)(C)C,-6.78%,–

Compound,"viability change, negative = cytotoxic",Potency
CN(C)C(=O)Nc1ccc(Oc2ccc(Cl)cc2)cc1,-18.8%,–
CC(C)(CCl)c1ccccc1,-8.65%,–
C=CC(C)(O)CCCC(C)CCCC(C)CCCC(C)C (stereo not given),6.02%,–
CCC(=O)OC/C=C/c1ccccc1,–,inactive
O=C(Nc1ccc([N+](=O)[O-])cc1)Nc1ccc([N+](=O)[O-])cc1,9.39% [at 42.5 µM],–
CC(=O)OCC(=O)[C@H]1CC[C@H]2[C@@H]3CCC4=CC(=O)CC[C@]4(C)[C@H]3CC[C@]12C,8.26% [at 42.5 µM],–
OCCSc1ccccc1,-13.2%,–
CC(=O)OCC(=O)[C@@]12OC(C)(C)O[C@@H]1C[C@H]1[C@@H]3C[C@H](F)C4=CC(=O)C=C[C@]4(C)[C@@]3(F)[C@@H](O)C[C@@]12C,3.04% [at 42.5 µM],–
CCOC(=N)CC(=O)OCC,-0.748%,–
CC(C)CCCC(=O)O,4.51%,–
O=C(O)c1ccccc1NCCc1ccccc1,0.402% [at 42.5 µM],–
CC1=CC(O)CC(C)(C)C1 (stereo not given),11.1%,–
O=Cc1c(Cl)cccc1Cl,-2.45%,–
CCCCCCCCCCOS(=O)(=O)O,-0.607%,–
Nc1ccc(S(=O)(=O)O)c(N)c1,-6.35%,–
CC1(C)C2=CCCC(C)(C)[C@]23CC[C@H]1C3,-5.7%,–
CC1CN(c2cc3c(cc2F)c(=O)c(C(=O)O)cn3-c2ccc(F)cc2F)CCN1 (stereo not given),0.948% [at 8.39 µM],–
C=CC(=C)CCCC(C)(C)OC(C)=O,6.06%,–
CC(=O)CC(c1ccc([N+](=O)[O-])cc1)c1c(O)c2ccccc2oc1=O (stereo not given),-1.81% [at 42.5 µM],–
O=C(O)c1snc(Cl)c1Cl,3.56%,–
